VACV mCherry inh = qHTS for Stage-Specific Inhibitors of Vaccinia Orthopoxvirus: mCherry Reporter Primary qHTS; Vaccinia virus mCherry reporter infection, fluorescence; Potency, µM (series often up to 36.5 µM), without a hit: at the top dose activity change, negative = inhibition, hits mostly inhibitors; 310,000 tested, 0.63% active; AID 720579, 2013; calls by dose curve; tested in A549 cells; further: on the % scale 0 is the no-effect control and ±100 the full control effect; nearly all actives have a fitted effect of over 35% in size
Pf growth 48h = Primary qHTS for delayed death inhibitors of the malarial parasite plastid, 48 hour incubation | P. falciparum luciferase growth in erythrocytes, 48 h | Potency, µM (highest dose often 28.7 µM), inactives show at the top dose activity change, negative = inhibition, usual class: inhibitors | 310,000 tested, 5.9% active; further: on the % scale 0 is the no-effect control and ±100 the full control effect
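Firefly luciferase activity from engineered P. falciparum reports growth; inhibitors lower the luminescent signal. Cultures contained 2% hematocrit erythrocytes at 0.1% final parasitemia.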
NS1 inh = qHTS Assay for Inhibitors of Influenza NS1 Protein Function | 270,000 tested, 0.4% active | Potency, µM (highest dose often 46.1 µM), inactives show at the highest dose activity, positive = more growth; calls by dose curve; further: actives are rising curves; nearly all actives have a fitted effect of over 50% in size
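Compounds were scored for reversing the slow growth caused by influenza A NS1 in S. cerevisiae, measured by optical density at 600 nm. Assay medium contained 2% galactose at pH 6.0; NS1-free yeast of the same strain were the positive control.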
Pf growth 96h = Primary qHTS for delayed death inhibitors of the malarial parasite plastid, 96 hour incubation. P. falciparum luciferase reporter growth, 96 h. Potency, µM (doses to about 28.7 µM), for the others: at the top dose activity change, negative = inhibition, most hits filed as inhibitors. 320,000 tested, 6.9% active; further: on the % scale 0 is the no-effect control and ±100 the full control effect
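Parasite growth measured via integrated firefly luciferase reporter in P. falciparum. Infected erythrocytes at 2% hematocrit, 0.05% parasitemia final were treated 96 hours at 37 C under 5% CO2, and luminescence was read.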
HCV inhibitor = qHTS Assay for Inhibitors of Hepatitis C Virus (HCV). Huh7.5.1 HCVcc-Cre infection, luciferase reporter, 44 h. Potency, µM (series often up to 41.8 µM), for the others: at the highest dose activity change, negative = inhibition, most hits filed as inhibitors. 340,000 tested, 3.4% active. AID 651820, 2012; further: on the % scale 0 is the no-effect control and ±100 the full control effect
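Infectious HCVcc-Cre (~0.5 moi) was added to cells just after compound, with cells seeded 4 h earlier at 1,000 per well. Luciferase activity after 44 h culture reported infection; substrate was incubated 15 min at room temperature before reading.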
Vaccinia Venus = qHTS for Stage-Specific Inhibitors of Vaccinia Orthopoxvirus: Venus Reporter Primary qHTS; Potency, µM (top dose mostly 36.5 µM), inactives show top-dose activity change, negative = inhibition, hits mostly inhibitors; Vaccinia virus Venus reporter expression, fluorescence; 330,000 tested, 0.46% active; calls by dose curve; tested in A549 cells; further: on the % scale 0 is the no-effect control and ±100 the full control effect; nearly all actives have a fitted effect of over 30% in size
Starred values were filed as active, the others as inactive; [ ] = another dose, or the depositor's remark. A selection: hits, their analogues and other compounds. The true share with any hit is near 11%. Unless noted, the call rests on the fitted dose curve; in most records, active means well fitted inhibition curve with a large enough effect; inconclusive means small, poorly fitted or top-dose-only effect, or another doubt; inactive means no such curve, though single readings can be large or run the other way. Potency means the concentration at half of the fitted maximal effect.

CCCc1cc(=O)oc2c(C)c3occ(C)c3cc12 was read as VACV mCherry inh -11%, Pf growth 48h inconclusive, NS1 inh -7%, Pf growth 96h -9%, HCV inhibitor -29% and Vaccinia Venus -10%.
Screening COCCNc1cc(C)nc2c(-c3ccccc3OC)c(C)nn12 returned VACV mCherry inh -14%, Pf growth 48h -2%, NS1 inh -1%, Pf growth 96h 2.3µM*, HCV inhibitor inconclusive and Vaccinia Venus -12%.
For CC1CCC(NC(=O)C2CCN(c3nc4ccccc4s3)CC2)CC1 (stereo not given) the results were VACV mCherry inh -17%, Pf growth 48h -13%, NS1 inh -2%, Pf growth 96h 20%, HCV inhibitor 10µM* and Vaccinia Venus -6%.
For CCCC(C(=O)NCc1ccco1)N(C(=O)CNS(=O)(=O)c1ccc(Cl)cc1)C1CCCC1 (stereo not given) the results were Pf growth 48h 12µM*, NS1 inh -14%, Pf growth 96h 14%, HCV inhibitor 23% and Vaccinia Venus -4%.
For COc1ccc(CNC(=O)CCCn2ncn3c(cc4occc43)c2=O)cc1 the results were Pf growth 48h inconclusive, NS1 inh 9%, Pf growth 96h 20% and HCV inhibitor -4%.
`COc1cc(/C=N/NP(=S)(c2ccccc2)c2ccccc2)ccc1O` gave VACV mCherry inh -28%, NS1 inh 29%, Pf growth 96h inconclusive, HCV inhibitor 0% and Vaccinia Venus -22%.
For O=C(Cn1c(=O)[nH]c2ccccc2c1=O)Nc1ccc2c(c1)OCCO2 the results were Pf growth 48h 30%, NS1 inh -17%, Pf growth 96h 2% and HCV inhibitor 4%.
For Cc1ccc(S(=O)(=O)N2CCC(=O)N(C(COCc3ccc(Cl)cc3)Cc3ccccc3)CC2)cc1 (stereo not given) the results were VACV mCherry inh -14%, Pf growth 48h 12µM*, NS1 inh inconclusive, Pf growth 96h 10µM*, HCV inhibitor inconclusive and Vaccinia Venus -28%.
For CCOCCCNC(=O)C1CCN(c2cc(C)nc3c(-c4ccc(OC)c(OC)c4)c(C)nn23)CC1 the results were Pf growth 48h 4.1µM*, NS1 inh -5%, Pf growth 96h -4% and HCV inhibitor 11µM*.
Screening COc1ccc(-c2sc3ccc(OC)cc3c2-c2ccc(O)cc2)cc1 returned VACV mCherry inh inconclusive, HCV inhibitor 8.9µM* and Vaccinia Venus inconclusive.
CCOC(=O)c1nnn(-c2nonc2N)c1-c1cccc2ccccc12 was read as Pf growth 48h 3.3µM*, NS1 inh -69%, Pf growth 96h 5.2µM*, HCV inhibitor -5% and Vaccinia Venus -29%.
Screening CN(Cc1ccc(Cl)c(Cl)c1)C(C(=O)NCc1ccccc1)c1ccco1 (stereo not given) returned VACV mCherry inh inconclusive and Vaccinia Venus -5%.
COc1ccc(-c2c(-c3ccsc3)oc3ccc(N4CCOCC4)cc23)cn1 was read as VACV mCherry inh -14%, HCV inhibitor inconclusive and Vaccinia Venus -13%.
`CCOC(=O)c1cnc(-n2nc(C)cc2C)nc1NNc1nc(-c2ccccc2)cc(-c2ccccc2)n1` gave VACV mCherry inh -13%, Pf growth 48h 1.5µM*, NS1 inh inconclusive, Pf growth 96h inconclusive, HCV inhibitor inconclusive and Vaccinia Venus -3%.
Screening O=C(NNc1ccc(F)cc1)c1c(F)cccc1Cl returned VACV mCherry inh -3%, Pf growth 48h 15%, NS1 inh 0%, Pf growth 96h 12%, HCV inhibitor 26% and Vaccinia Venus -1%.
For Cc1ccc(/C=[N+](\[O-])c2ccccc2C)o1 the results were Pf growth 48h -9%, NS1 inh 4%, Pf growth 96h 41% and HCV inhibitor 11%.
Screening NC(=O)C1=C(c2ccccc2)c2ccccc2C1=O returned VACV mCherry inh -1%, HCV inhibitor -1% and Vaccinia Venus 1%.
Screening C[C@@H]1COC(=O)CCC/C=C\C[C@@H](CC(=O)N(CCO)Cc2ccccc2)C(=O)N1 returned VACV mCherry inh -2%, HCV inhibitor 0% and Vaccinia Venus 0%.
`O=C1c2ccccc2C2(c3ccccc3)N1CCN2C(=O)C(Cl)(Cl)Cl` (stereo not given) gave VACV mCherry inh -25%, NS1 inh 0%, Pf growth 96h 0.83µM*, HCV inhibitor -5% and Vaccinia Venus -18%.
Screening O=C1c2ccccc2C(=O)N1CCCOc1ccccc1 returned Pf growth 48h 53%, NS1 inh -13%, HCV inhibitor 10% and Vaccinia Venus -10%.
Screening COCCCNC(=O)c1ccc(CS(=O)(=O)c2ccc(Br)cc2)o1 returned NS1 inh -2%, Pf growth 96h 19% and HCV inhibitor -3%.
For O=C(Cn1ncc(Cl)c(Cl)c1=O)N1CCN(Cc2ccccc2)CC1 the results were Pf growth 48h inconclusive, Pf growth 96h inconclusive and HCV inhibitor 3.5µM*.
Screening CCNCCC(CCC(C)C)c1ccc2c(c1)OCO2 (stereo not given) returned VACV mCherry inh inconclusive, Pf growth 48h inconclusive, NS1 inh 0%, Pf growth 96h 2.9µM*, HCV inhibitor inconclusive and Vaccinia Venus -17%.
For CC(CCn1cccn1)NC(=O)c1cc(COc2ccc(F)cc2Cl)on1 (stereo not given) the results were VACV mCherry inh -19%, Pf growth 48h 44%, NS1 inh -2%, Pf growth 96h 10µM*, HCV inhibitor -11% and Vaccinia Venus -20%.
For O=C(Nc1cccc(-c2nc3ncccc3o2)c1)c1sc2cc(Cl)ccc2c1Cl the results were VACV mCherry inh inactive, Pf growth 48h 45%, NS1 inh 5%, Pf growth 96h 78%, HCV inhibitor 8.9µM* and Vaccinia Venus -7%.
For CC1Oc2cc3oc4c(O)c5c(cc4c(=O)c3c(O)c2C1(C)C)C=CC(C)(C)O5 (stereo not given) the results were VACV mCherry inh -15%, HCV inhibitor 5µM* and Vaccinia Venus -13%.
O=C1c2ccccc2CC1(Cc1ccccc1)Cc1ccccc1 was read as Pf growth 48h 13µM*, NS1 inh -14%, Pf growth 96h inconclusive and HCV inhibitor 2%.
Screening Cc1nnc(SCC(=O)Nc2cccc(S(=O)(=O)N(C)c3ccccc3)c2)s1 returned VACV mCherry inh -4%, Pf growth 48h -8%, NS1 inh -2%, Pf growth 96h inconclusive, HCV inhibitor 7.1µM* and Vaccinia Venus -22%.
Screening OC1c2cc(Br)ccc2N=C2CCCCCN21 (stereo not given) returned VACV mCherry inh 15% and Vaccinia Venus -8%.
Screening Oc1ccc(/C=N/n2c(C3CCCCC3)n[nH]c2=S)c(O)c1 returned Pf growth 48h 28%, NS1 inh 11%, Pf growth 96h 27% and HCV inhibitor 2%.

Screening results from PubChem BioAssay.
